Sampled rows, rich in hits. Any-hit rate of the full collection: about 6.8%.
PMK inhibit: S. pneumoniae PMK inhibitors, primary screen, biochemical, mevalonate pathway, pilot trial included | inhibition, % at 10 µM | purified PMK, PK/LDH-coupled NADH absorbance 340 nm | 65,000 tested, 0.49% active;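 active means top-ranked compounds by inhibition in the single 10 µM screen, taking a fixed number of the strongest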;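 further: 0% = full reaction with DMSO carrier and 100% = background rate without enzyme reaction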
Fluor 339 460: intrinsic fluorescence of library compounds, ex339/em460 – biochemical, MLSMR library, data from DPM-DC assay, artefact control, profiling panel; compound autofluorescence, ex339/em460 nm, NADH buffer; hits give high values; 1 = no-compound wells, NADH background; fluorescence fold increase at 10 µM; 65,000 tested, 5.5% active;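 active means at 10 µM, mean starting fluorescence two-fold or more over control wells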;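 further: signal is the first read of a kinetic run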
MK inhibit: S. pneumoniae MK inhibitors, primary screen, biochemical, PK/LDH-coupled NADH absorbance. inhibition, % at 10 µM. purified MK, PK/LDH-coupled NADH absorbance 340 nm. 65,000 tested, 0.48% active. mevalonate kinase [Streptococcus pneumoniae D39];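 active means ranked among the strongest by inhibition in the single 10 µM screen, a fixed top-ranked set picked for dose follow-up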
Abs 340nm: compound light absorbance at 340 nm, profiling panel, artefact control, biochemical, MLSMR library, data from PS, PMK, MK assays; compound absorbance at 340 nm, fold over control; fold change at 10 µM; 65,000 tested, under 10 active;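 active means at 10 µM dose, initial 340 nm absorbance at least 2 fold that of control wells; inactive means change under 2 fold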;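 further: initial absorbance extrapolated from kinetic A340 decline of NADH oxidation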
DPM-DC inhibit: S. pneumoniae DPM-DC inhibitors, primary screen, biochemical, PK/LDH-coupled NADH fluorescence; diphosphomevalonate decarboxylase (Streptococcus pneumoniae D39); purified DPM-DC; calls only at 10 µM; 65,000 tested, 0.49% active; AID 556, 2006;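 active means the 320 compounds with the highest percent inhibition in the single-dose primary screen, excluding strongly autofluorescent ones, cut at about 32% in these data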;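 further: kinetic rate of NADH fluorescence loss reporting ADP formed by the decarboxylase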
NADH enzymes: inhibitors of PK/LDH coupling enzymes, profiling panel, artefact control, biochemical, MLSMR library. coupled PK/LDH NADH assays, four targets. 65,000 tested, 0.02% active. IC50, µM (series often up to 10 µM), for inactives: at the top dose inhibition. AID 774, 2007;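 active means single-dose screening hits from any of four coupled enzyme assays that gave an IC50 when retested across doses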;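 further: the DPM-DC format reads NADH fluorescence rather than 340 nm absorbance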
* marks the source's active call; other numbers are inactive results; i = inactive; / = not tested or not shown; + = active, no number.

SMILES	PMK inhibit	Fluor 339 460	MK inhibit	Abs 340nm	DPM-DC inhibit	NADH enzymes
O=C(NCCN1CCOCC1)c1ccc(-c2ccccc2)cc1	0.0	1.08	16.0	1.07	i	5.0%
CCOc1cc(C#N)c(NC(=O)c2cccnc2)cc1OCC	25.0*	1.13	0.0	1.02	i	8.0%
CCOC(=O)N1CCC(n2c(SCC(=O)NCCC3=CCCCC3)nc3ccccc3c2=O)CC1	9.0	1.03	9.0	0.96	i	6.0%
O=c1oc2c3c4c(cc2cc1-c1nc2ccccc2[nH]1)CCCN4CCC3	71.0*	2.12*	21.0	0.9	/	11.0%
CCCCSC1=C(C#N)C(c2ccccc2C)C(C(=O)OCC)C(=O)N1 (stereo unspecified)	22.0	1.04	5.0	0.96	i	9.0%
CCCOc1ccc2oc(=O)c3c(c2c1)CCCN3C(=O)CN1CCN(C(=O)c2ccco2)CC1	6.0	2.97*	7.0	1.09	i	7.0%
COc1ccc(-c2cc3ccc(OCc4nn[nH]n4)cc3oc2=O)cc1OC	9.0	1.81	0.0	1.24	i	7.0%

Screens deposited in PubChem BioAssay by SRMLSC.
